According to ChEMBL document CHEMBL1201862, “PubChem BioAssay data set” (2004):
Out of some 220,000 compounds screened, about 16,000 (7.3%) were called active. Not shown: some 25% with an inconclusive outcome. The rule behind the calls is not given here. Only a selection was taken, and actives are over-represented in it overall.

target: T1, Aldehyde dehydrogenase 1A1 (Homo sapiens) (UniProt P00352); assay: qHTS Assay for Inhibitors of Aldehyde Dehydrogenase 1 (ALDH1A1). [Related pubchem assays: 1030 (qHTS Validation Assay for Inhibitors of aldehyde dehydrogenase 1 (ALDH1A1))]; assay type: functional
T1 sequence (whole entry): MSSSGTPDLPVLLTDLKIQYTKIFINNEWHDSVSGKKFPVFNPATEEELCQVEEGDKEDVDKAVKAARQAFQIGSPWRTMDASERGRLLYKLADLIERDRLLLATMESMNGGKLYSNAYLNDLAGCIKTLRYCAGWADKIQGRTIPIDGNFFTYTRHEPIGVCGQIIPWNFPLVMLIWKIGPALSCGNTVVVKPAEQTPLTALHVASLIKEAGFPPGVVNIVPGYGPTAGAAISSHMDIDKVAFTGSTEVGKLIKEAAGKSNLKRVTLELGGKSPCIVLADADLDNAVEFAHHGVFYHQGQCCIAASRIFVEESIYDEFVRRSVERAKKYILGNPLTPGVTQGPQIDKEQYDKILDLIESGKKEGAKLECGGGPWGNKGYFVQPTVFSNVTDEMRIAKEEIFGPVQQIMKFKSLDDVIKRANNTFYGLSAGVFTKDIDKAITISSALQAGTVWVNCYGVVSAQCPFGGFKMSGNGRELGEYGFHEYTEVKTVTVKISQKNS

| Compound | Potency |
| --- | --- |
| COc1ccc(N2CC(C(=O)OCC(=O)c3cccc(OC)c3)CC2=O)cc1 (centres undefined) | 224 µM (active) |
| CCOC(=O)N1CCN(c2nc3ccccc3nc2C(C#N)C(=O)NCCc2ccccc2)CC1 (centres undefined) | 398 µM (active) |
| N#CC1=C(N)Oc2c(oc(CO)cc2=O)C12C(=O)Nc1ccc(Cl)cc12 (centres undefined) | inactive |
| C[C@@H]1C[C@H]2[C@@H]3C[C@H](F)C4=CC(=O)C=C[C@]4(C)[C@@]3(F)[C@@H](O)C[C@]2(C)[C@@]1(O)C(=O)CO | inactive |
| CC(=O)OCc1ccccc1 | 20 µM (active) |
| O=C(O)c1ccc2c(c1)CC(c1ccccc1)OC2=O (centres undefined) | inactive |
| O=C(c1no[n+]([O-])c1C(=O)c1csc2ccccc12)c1csc2ccccc12 | 3.55 µM (active) |
| CCOC(=O)CN1C(=O)N[C@@H](c2cccc(C(F)(F)F)c2)C(C(=O)OC)=C1C | inactive |
| O=C(N/N=C/c1ccc2c(c1)OCO2)c1ccc(Br)o1 | inactive |
| CC(C)C1SC(N/N=C/c2ccco2)=NC1=O (centres undefined) | 200 µM (active) |
| CCc1ccc(Oc2coc3cc(OCC(=O)Nc4cc(C)ccc4C)ccc3c2=O)cc1 | inactive |
| CC(C(=O)NN=C(c1ccccc1)c1ccccc1)N1CCCC1 (centres undefined) | inactive |
| O=C(Cn1c2ccccc2c(=O)c2cc([N+](=O)[O-])ccc21)Nc1ccccc1Cl | inactive |
| O=C(/C=C/c1ccc(Cl)cc1)c1cccs1 | 12.6 µM (active) |
